The subject of one assay is CAOV3. The assay can be described thus: Primary qHTS to identify gynecologic anti-cancer compounds using libraries of approved drugs and bioactive compounds (AID 1345084). Further: nearly all actives have a fitted effect of over 55% in size. To be noted: Gynecologic cancer cell panel viability, ATPlite luminescence, 48 h; series mostly up to 57.5 µM. In short, it runs like this:
(§1)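 Cell viability after 48 h drug treatment, ATPlite luminescence readout; five doses.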

Another assay relates to CASKI. The description is as above. To be noted: Gynecologic cancer cell panel viability, ATPlite luminescence, 48 h; series mostly up to 57.5 µM. The method, boiled down: as §1
In the next assay the test system is OV90. Described as above. To be noted: Gynecologic cancer cell panel viability, ATPlite luminescence, 48 h; series mostly up to 57.5 µM. In short, it runs like this:
as §1
(In general: Cellular ATP, detected with luciferase, serves as a proxy for viable cell number.)

In another assay the test system is SKOV3. Described as above. To be noted: Gynecologic cancer cell panel viability, ATPlite luminescence, 48 h; series mostly up to 57.5 µM. The method, boiled down:
as §1

Another assay has as its system Tov112D. Described as above. To be noted: Gynecologic cancer cell panel viability, ATPlite luminescence, 48 h; series mostly up to 57.5 µM. In short, it runs like this:
as §1

Assay [1] can be described thus: qHTS assay to identify inhibitors of the type 1 interferon - major histocompatibility complex class I in skeletal muscle: Counter screen cell viability and HiBit confirmation (AID 1347412). Further: nearly all actives have a fitted effect of over 60% in size. To be noted: iHSKM muscle cells + IFN-b, HiBiT or CellTiter-Glo, 24 h. The method, boiled down:
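HLA-B*08:01–HiBiT knock-in immortalized human myoblasts (C25cl48) stimulated with 4.0 ng/ml human IFN-beta and dosed with compound in a 12-point 1:3 titration (top final 46 uM). After 24 hrs at 37 C, HiBiT lytic luminescence or CellTiter Glo ATP read out.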
(Quantitative high-throughput screening tests each substance at several concentrations.)

The test system of another assay is Es-2. The assay can be described thus: Primary qHTS to identify gynecologic anti-cancer compounds using libraries of approved drugs and bioactive compounds (AID 1345084). Further: nearly all actives have a fitted effect of over 55% in size. To be noted: Gynecologic cancer cell panel viability, ATPlite luminescence, 48 h; series mostly up to 57.5 µM. The method, boiled down: as §1
In another assay the test system is Hek293T. The assay is described as above. To be noted: Gynecologic cancer cell panel viability, ATPlite luminescence, 48 h, control line for the selectivity index; series mostly up to 57.5 µM. In short, it runs like this:
as §1

The subject of another assay is JEG-3. The assay is described as above. To be noted: Gynecologic cancer cell panel viability, ATPlite luminescence, 48 h; series mostly up to 57.5 µM. The method, boiled down: as §1
For another assay, the system named is PA-1. The description is as above. To be noted: Gynecologic cancer cell panel viability, ATPlite luminescence, 48 h; series mostly up to 57.5 µM. In short, it runs like this:
as §1

In a further assay the test system is Tov-21-G. Described as above. To be noted: Gynecologic cancer cell panel viability, ATPlite luminescence, 48 h; series mostly up to 57.5 µM. In short, it runs like this: as §1
The subject of another assay is HeLa. The description is as above. To be noted: Gynecologic cancer cell panel viability, ATPlite luminescence, 48 h; series mostly up to 57.5 µM. The method, boiled down:
as §1

Another assay relates to astro. Description: Drug repurposing screens with cells derived from glioblastoma tumor samples (AID 1345199). Further: nearly all actives have a fitted effect of over 40% in size. On activity, negative = cell killing: on the % scale 0 is the no-effect control and ±100 the full control effect. To be noted: viability, ATP luminescence, 48 h; series mostly up to 45.9 µM. The method, boiled down: (§2)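 Four patient lines of CD133+ GBM neurospheres were screened at several concentrations; hits were retested in those lines plus three slower-growing GBM lines, using 48-hour treatment and ATP-based viability.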

Assay in assay [2]: as above
To be noted: GBM patient neurospheres viability, ATP luminescence, 48 h. The method, boiled down: as §2

Structures are written as SMILES. Results filed as inconclusive are left out. Values without a mark were called inactive. Activity calls are given as the source filed them. The call rests on the fitted dose curve; in most records, active means well fitted curve in the direction sought with a large enough effect; inconclusive means small, poorly fitted or top-dose-only effect, or another doubt; inactive means no such curve, though single readings can be large; an effect the other way counts as inactive or inconclusive.
Potency means the concentration at half of the fitted maximal effect.

In the case of `OC[C@H]1O[C@@H](Oc2cc(O)cc(/C=C/c3ccc(O)cc3)c2)[C@H](O)[C@@H](O)[C@@H]1O`, the Potency result with CAOV3, in the assay with CASKI and in the assay on OV90 was “inactive” each time.

Regarding `COc1cc2c(Nc3ccc(Cl)c(Cl)c3F)ncnc2cc1OCC1C[C@@H]2CN(C)C[C@@H]2C1` (stereo not given in full), the Potency was 31.6 µM (active) with CAOV3; 11.2 µM (active) with CASKI; 20 µM (active) in the assay with OV90; 14.1 µM (active) with SKOV3; 17.8 µM (active) in the assay with Tov112D; 19.8 µM (active) in [1] (HiBiT). Besides, the Potency in assay [1] (Viability) is 17.6 µM (active).

Regarding `c1ccc(Nc2nc3c(s2)CCCc2[nH]ncc2-3)nc1`, the Potency entry with CAOV3, with CASKI, in the assay with Es-2, with Hek293T, with JEG-3 and with OV90 was “inactive” in each case. In addition, the Potency result in the assay on PA-1, in the assay on SKOV3, in the assay on Tov-21-G and with Tov112D was “inactive” in each case.

For `CCN(c1cc(C#CCN2CCOCC2)cc(C(=O)NCc2c(C)cc(C)[nH]c2=O)c1C)C1CCC(N(C)CCOC)CC1` (stereo not given), the Potency entry in the assay on CASKI, with Es-2, in the assay on HeLa, in the assay with Hek293T, in the assay with JEG-3 and in the assay on OV90 was “inactive” in each case. In addition, the Potency entry in the assay with PA-1, in the assay on SKOV3, in the assay with Tov-21-G and in the assay on Tov112D was “inactive” each time.

Consider `CC(C)(C)c1cc(CN2CCN(CC(O)c3ccc(Cl)cc3)CC2)cc(C(C)(C)C)c1O` (stereo not given), for which the Potency result with CAOV3, in the assay on Es-2, in the assay on HeLa, in the assay with Hek293T, in the assay on JEG-3 and in the assay on OV90 was “inactive” each time. The Potency entry in the assay on PA-1, in the assay with SKOV3, in the assay with Tov-21-G and with Tov112D was “inactive” in each case.

For the compound `N#Cc1ccc2[nH]c(O)c(-c3ccc(CN4CCOCC4)cn3)c2c1`, the Potency result in the assay on CAOV3, with CASKI, in the assay with Es-2, in the assay with Hek293T, with JEG-3 and in the assay on OV90 was “inactive” throughout. In addition, the Potency entry in the assay with PA-1, in the assay on SKOV3, with Tov-21-G and with Tov112D was “inactive” in each case.

As to `Cc1ccc(Sc2cncc3sc(C(N)=O)cc23)cc1`, the Potency result in the assay with CAOV3, in the assay on Es-2, in the assay on HeLa, with Hek293T, in the assay on OV90 and in the assay with PA-1 was “inactive” in each case. For the same compound, the Potency result in the assay with SKOV3 and with Tov112D was “inactive” throughout.

Take `C=C1CC2(C(=O)O)CC1CCC2C1(C)CCCC2(C)C(=O)OC(O)C21` (stereo not given): the Potency entry in the assay with CAOV3, with Es-2, with HeLa, in the assay with Hek293T, in the assay with JEG-3 and with OV90 was “inactive” throughout. Also, the Potency entry in the assay with PA-1, in the assay with SKOV3, in the assay with Tov-21-G and with Tov112D was “inactive” throughout.

As for `O=C(Nc1cccnn1)N1CCC(=Cc2cccc(Oc3ccc(C(F)(F)F)cn3)c2)CC1`, the Potency result in the assay with CAOV3, in the assay with Es-2, in the assay on HeLa, in the assay on JEG-3, in the assay on Tov-21-G and in the assay on Tov112D was “inactive” each time.

Consider `CC1(CCC(=O)O)C(=O)C=CC23CC4CC(OC4(C)C2O)C13` (stereo not given), for which the Potency entry with CASKI, in the assay with Es-2, with HeLa, in the assay with Hek293T, in the assay on JEG-3 and with OV90 was “inactive” each time. The Potency entry with PA-1, in the assay on SKOV3, with Tov-21-G and with Tov112D was “inactive” in each case.

On to `CC(CO[C@@H]1O[C@H](COC(=O)/C=C/c2ccc(O)c(O)c2)[C@@H](O)[C@H](O)[C@H]1O)C1(O)COC(=O)C1` (stereo not given in full), for which the Potency result in the assay with CAOV3, with CASKI, in the assay on Es-2, in the assay with HeLa, in the assay with Hek293T and in the assay on OV90 was “inactive” throughout. The Potency result in the assay with PA-1, in the assay with SKOV3, with Tov-21-G and in the assay on Tov112D was “inactive” throughout.

As for `O=C(O)C[C@H](O)C[C@H](O)/C=C/c1c(C2CC2)nc2ccccc2c1-c1ccc(F)cc1`, the Potency in the assay on HeLa was 8.91 µM (active); in the assay on PA-1 it was 10 µM (active); with Tov112D, 11.2 µM (active); in the assay on astro, 0.398 µM (active). Besides, the Potency result in the assay on JEG-3 is “inactive”.

In the case of `CC(C)C1(O[C@@H]2O[C@H](CO)[C@@H](O)[C@H](O)[C@H]2O)CC=C(CO)CC1` (stereo not given in full), the Potency entry in the assay on CASKI, with Es-2, in the assay on HeLa, with Hek293T, in the assay with JEG-3 and in the assay on OV90 was “inactive” throughout. Besides, the Potency result with SKOV3, with Tov-21-G and in the assay with Tov112D was “inactive” each time.

For the compound `COCC(=O)Nc1cc(Sc2ccccc2)ccc1N=C(NC(=O)OC)NC(=O)OC`, the activity, negative = cell killing in [2] (at 46.1 µM (top of the series), tumour line C) is -20.6%. Also, in [2] (tumour line A), the Potency is 6.31 µM (active).

These data come from PubChem BioAssay (NCATS).
